These results are taken from PubChem BioAssay AID489025 (Southern Research Specialized Biocontainment Screening …, 2010).

The whole screen tested about 2,300 compounds, of which about 790 (34%) were called active. Some of the results follow. Entries with a potency or affinity are not part of this list. A number with no mark means an inactive call. How the calls were made is not given here.

The test is described as follows: THP-1 cell cytotoxicity, dose response, cytotoxicity control for non-replicating M. tuberculosis project (AID 489025). The following applies: THP-1 cell viability; series mostly up to 40 µM; viability: at the top concentration.
With `CC(C)OC(=O)C(C)Oc1ccc(C(=O)NCCc2ccccc2)cc1` (configuration not stated), the viability (commonly a read-out of living cells in per cent, often relative to untreated cells) is 89.1%.

`O=C(CC1CCCCC1)NCc1ccccc1`: the “viability” value was 110%. Next, `CC1CCN(C(=O)COC(=O)c2cc3ccccc3cc2O)CC1`: 112%. The same measure for `CCNC(=O)COC(=O)c1ccc(-c2nc3ccccc3s2)s1`: 111%; for `CCSc1ncc(/C=N/Nc2ccc(Cl)cc2)n1C`: 80.5%; for `Cc1ccc(NC(=O)COC(=O)C2=COCCO2)c([N+](=O)[O-])c1`: 114%. The same measure for `Cc1c(NC(=O)c2coc(=O)c(Br)c2)c(=O)n(-c2ccccc2)n1C`: 117%.

As to `CCOC(=O)C(=O)NC12CC3CC(CC(C3)C1)C2`, the “viability” value was 101%. Next, `O=C(COC(=O)c1ccc(Br)o1)Nc1ncc([N+](=O)[O-])s1`: 95.2%. Next, `C/C(=N\NC(=O)c1cccs1)c1ccc2c(c1)OCO2`: 88.5%; `O=C(CCS(=O)(=O)Cc1ccccc1)Nc1ncc([N+](=O)[O-])s1`: 87.1%; `O=C(NCCC1CCCC1)c1cccs1`: 93.2%. Take `CCC(=O)c1ccc(OCC(=O)OCC(=O)N2CCc3ccccc3C2)cc1`: the “viability” value was 114%. As to `O=C(OCC(=O)N1CCc2ccccc21)c1ccc([N+](=O)[O-])cc1`, the “viability” value was 123%.

In the case of `COC(=O)COc1ccc2cc(-c3ccc(OC)cc3)c(=O)oc2c1`, the “viability” value was 127%. `Cc1cccc(NCCC(=O)c2ccc([N+](=O)[O-])cc2)c1C`: the “viability” value was 102%. The same measure for `Cc1cccc(NC(=O)c2n[nH]c([N+](=O)[O-])c2Br)c1C`: 104%. For `O=C(Nc1ccc([N+](=O)[O-])cc1)c1ccc(Cn2cc([N+](=O)[O-])cn2)cc1`, the “viability” value was 73.7%. Next, `Cc1ccc(CCC(=O)Nc2ccc(C)c(C)c2)o1`: 118%; `O=C(NCc1ccc(Cl)cc1)c1n[nH]c([N+](=O)[O-])c1Cl`: 116%. As for `O=C(NCc1ccc(F)cc1)c1ccc(Br)o1`, the “viability” value is 123%. Consider `COc1ccc(NC(=O)c2ccc(-c3ccc([N+](=O)[O-])cc3)o2)cc1OC`, for which the “viability” value is 81.5%. Next, `CCC1CCc2sc(C(=O)NCC3CCCO3)cc2C1` (configuration not stated): 75.8%; `CN1CCN(c2c(F)cc3c(=O)c(C(=O)O)cn4c3c2SCC4)CC1`: 100%; `Cc1cc(C=C2C(=O)N(C)C(=S)N(C)C2=O)c(C)n1-c1cccnc1`: 77%. Turning to `Cc1cccc(NC(=O)COC(=O)CCc2c[nH]c3ccccc23)c1C`, the “viability” value is 117%. Next, `CC(=O)c1ccc(-c2nnc(CCC(=O)N(C)Cc3cccc4cnccc34)o2)s1`: 89.4%.

With `CN1C(=O)CC(Sc2ccccc2C(=O)O)C1=O` (configuration not stated), the “viability” value was 132%. The same measure for `O=C(COC(=O)c1ccc(Cl)s1)c1ccc[nH]1`: 101%.

As to `COC(=O)[C@H](CC(C)C)NC(=O)NCCC1=CCCCC1`, the “viability” value was 120%. Next, `CCn1nnc(NC(=O)COc2ccc(C3CCCCC3)cc2)n1`: 82.2%.

For `COc1ccccc1CCNC(=O)c1ccc(C)o1`, the “viability” value is 87.9%. Next, `CCn1nnc(NC(=O)c2ccc(-c3ccc(Cl)cc3)o2)n1`: 98.2%. The same measure for `COc1ccccc1NC(=O)C(=O)/C=C(\O)c1ccccc1`: 82.8%; for `CC12CN3CC(C)(CN(C1)C3c1ccc([N+](=O)[O-])o1)C2` (configuration not stated): 109%; for `CC1CC(C)CN(C(=O)COC(=O)c2ccc([N+](=O)[O-])o2)C1` (configuration not stated): 93.8%. Consider `COc1ccc(OCCCC(=O)Nc2ccc(N3CCOCC3)cc2)cc1`, for which the “viability” value was 116%. The same measure for `CCOC(=O)CCNC(=O)c1ccc2nc(C3CCCCC3)oc2c1`: 104%; for `Cc1[nH][nH]c(=O)c1C(c1ccc(-c2ccc(F)cc2)o1)c1c(C)[nH][nH]c1=O`: 96.8%. As to `CC(C)(C)OC(=O)NCCC(=O)Oc1ccc2ccc(=O)oc2c1`, the “viability” value is 89.2%.

Turning to `Cc1noc(C)c1COc1ccc(C(=O)Nc2ccccn2)cc1`, the “viability” value is 91.7%. Consider `O=C(Nc1ccccc1F)c1ccc(CSc2ccccc2)o1`, for which the “viability” value is 89.5%.

As to `Cc1ccc(C)c(-c2nnc(NC(=O)COc3ccccc3)o2)c1`, the “viability” value was 77.5%. The same measure for `Cc1cc(C)c(C(=O)COC(=O)c2ccc([N+](=O)[O-])o2)cc1C`: 115%; for `Cc1ccc(C)c(-c2nnc(NC(=O)C3=COCCO3)o2)c1`: 83%.

Consider `COCCn1c(C)cc(C(=O)COC(=O)c2ccc([N+](=O)[O-])o2)c1C`, for which the “viability” value was 118%.

Consider `O=C1NN(c2ccccc2)C(=O)/C1=C/c1ccc(Sc2ccc(Cl)cc2)o1`, for which the “viability” value is 79%.

Consider `COc1ccc(-c2nnn(Cc3ccccc3)n2)cc1`, for which the “viability” value was 103%. For the compound `NC(=O)c1cccnc1Nc1cccc(F)c1`, the “viability” value was 104%. Next, `COCCCC1CCN(Cc2nc(-c3ccccc3)no2)CC1`: 104%; `CCCCNC(=O)COC(=O)c1cc(Br)ccc1Cl`: 118%. Regarding `CC1COC(=O)C(NNc2ccc(Cl)c(Cl)c2)=N1` (configuration not stated), the “viability” value is 115%. For `S=c1c2c(nc3nc[nH]n13)CCC2`, the “viability” value is 102%. On to `O=C(Cc1ccc(Cl)cc1)OCC(=O)c1ccc[nH]1`, for which the “viability” value is 111%. The same measure for `Cc1cccc(OC(=O)c2sc3ncn(C)c(=O)c3c2C)c1`: 84.2%; for `O=[N+]([O-])c1ccc(CN2CCN(c3ccc(Cl)cc3)CC2)o1`: 108%; for `Cc1ccccc1NC(=O)c1nc[nH]c1C(=O)NCc1ccccc1`: 91.3%. Consider `O=C(c1ccc([N+](=O)[O-])o1)N1CCN(Cc2ccccc2)CC1`, for which the “viability” value was 78.6%.

Regarding `Cc1cccc(CC(=O)NCC2CCCCC2)c1`, the “viability” value is 110%. The same measure for `COc1ccc2c(c1)C(=C(C#N)C#N)C(=O)N2CCc1ccccc1`: 91.1%. Next, `CSc1nc2ccc(NC(=O)C3CC(=O)N(Cc4ccccc4)C3)cc2s1` (configuration not stated): 107%. Next, `O=C(CCC1CCCCC1)NCc1cccs1`: 105%. Consider `CCc1ccc(OCC(=O)c2c(O)c3ccccc3oc2=O)cc1`, for which the “viability” value is 116%. The same measure for `CCCn1nnc(NC(=O)COc2ccc(CC)cc2)n1`: 109%; for `COc1cc(/C=N/Nc2ccc(Cl)c(C(=O)O)c2)ccc1OC(=O)c1cccs1`: 116%; for `COc1ccc(-c2nc(C=O)cs2)cc1`: 78%.

As to `Cc1cc(Br)ccc1OCCCCN1CCC(C)CC1`, the “viability” value is 81%. Next, `CCOC(=O)COc1ccc2c3c(c(=O)oc2c1C)CCC3`: 112%; `CCOC(=O)COc1cc([N+](=O)[O-])cc2cccnc12`: 115%; `O=Cc1c(NCc2ccco2)nc2ccccn2c1=O`: 90.6%. Next, `O=C(NCc1ccco1)c1nc2ccccc2s1`: 98.7%.

Consider `O=C(c1nnc(-c2ccc(Cl)cc2)o1)C1CCCC1`, for which the “viability” value is 106%. The same measure for `CC1(c2nnc(Cc3ccccc3)o2)CC(c2ccccc2[N+](=O)[O-])=NO1` (configuration not stated): 96.1%; for `CCc1nnc(N/N=C/c2ccc(-c3ccc([N+](=O)[O-])cc3)o2)n1N`: 110%; for `CCCCCCCC(=O)N/N=C/c1ccc([N+](=O)[O-])o1`: 106%. Turning to `O=C(CCNc1cccc(F)c1)c1cccc([N+](=O)[O-])c1`, the “viability” value was 110%. The same measure for `COC(=O)c1cccc(NC(=O)COc2cccc([N+](=O)[O-])c2)c1`: 109%.

For `CC1Cc2ccccc2N1C(=O)COC(=O)c1ccc(Cl)nc1` (configuration not stated), the “viability” value was 84.6%. The same measure for `O=C(COC(=O)c1ccc(Br)o1)NCCCc1ccccc1`: 117%.

On to `COC(=O)CCSCc1cn2cc(Cl)ccc2n1`, for which the “viability” value is 111%.

For `CCC1CCc2sc(C(=O)NNC(=O)c3ccncc3)cc2C1` (configuration not stated), the “viability” value was 90.1%.

Turning to `Cc1ccc(NCCC(=O)c2cccs2)cc1C`, the “viability” value is 109%.

For `COc1ccc(N=N/C(=C\O)C(=O)c2cccs2)cc1`, the “viability” value was 95.2%. Next, `Sc1oc(-c2ccccc2)cc1C=Nc1ccccc1`: 87.7%; `CCOC(=O)COc1ccc(C2CC(C)=NN2c2ccccc2)cc1` (configuration not stated): 99.1%; `COc1ccc(C2=NOC(COC(=O)c3ccc4ccccc4n3)C2)cc1` (configuration not stated): 95.7%. The same measure for `CCCCOc1ccc(NC(=O)CN2CCN(Cc3ccccc3)CC2)cc1`: 101%; for `O=C(COC(=O)C1CC2C=CC1C2)Nc1ccccc1` (configuration not stated): 95.1%. The same measure for `Cc1cc(C)n2[nH]c(=O)c(N=Nc3cccc(C(F)(F)F)c3)c2n1`: 88.8%. Turning to `CCOC(=O)/C=C1\Nc2ccccc2OC1=O`, the “viability” value is 92.2%. The same measure for `Cn1c(SCCOc2cccc(Cl)c2)nnc1-c1ccncc1`: 96.3%; for `Clc1ccc(OCCCCN2CCc3ccccc3C2)cc1`: 92%. Turning to `O=C(COC(=O)CCc1c[nH]c2ccccc12)Nc1cc([N+](=O)[O-])ccc1Cl`, the “viability” value was 76.8%. `O=C(CCCSc1nc2ccccc2s1)NCc1ccco1`: the “viability” value was 102%. `O=C(O)c1ccc(CN2C(=O)CSC2=S)cc1`: the “viability” value is 102%.

For `c1ccc(Cn2c(SCCN3CCOCC3)nnc2-c2cccnc2)cc1`, the “viability” value was 99.7%.

On to `COc1ccc(CN=C2NN=C(c3ccc(Cl)cc3)CS2)cc1`, for which the “viability” value is 79.2%. Next, `O=C(O)CCCCCN1C(=O)CSC1=S`: 99.2%; `CCOc1ccc(OCC(=O)Nc2nccs2)cc1`: 91%; `COc1ccc(NC(=O)Nc2ccc(O)c3ccccc23)cc1`: 88.4%. Next, `CCOc1ccc2ccccc2c1/C=N/NC(=O)c1ccncc1`: 125%. Next, `O=C(CCSc1ccc(Cl)cc1)Nc1cccnc1`: 85.8%; `COc1ccc(C(=O)OCn2nnc3ccccc3c2=O)cc1`: 97.7%; `Cc1ccc(C(=O)N/N=C/c2cccc3ccccc23)cn1`: 82.5%.

On to `CCOC(=O)C1CCN(CCCSc2ccc(Cl)cc2)CC1`, for which the “viability” value was 109%.

`C/C(=N\NC(=O)c1cccc(Cl)c1)C1C(=O)c2ccccc2C1=O`: the “viability” value is 73.1%. With `C/C(=N/NC(=O)c1cccc(C)c1)c1c(O)cc(C)oc1=O`, the “viability” value was 93%. Turning to `O=C(CCc1ccccc1)NC1C2CC3CC(C2)CC1C3` (configuration not stated), the “viability” value was 75.9%. The same measure for `C/C(=N\NC(=O)c1ccncc1)c1cc2ccccc2oc1=O`: 132%.

Regarding `Cc1ccccc1C(=O)NN1CC(C(=O)OCc2ccc(Cl)c(Cl)c2)CC1=O` (configuration not stated), the “viability” value was 107%. Next, `CSc1ccccc1C(=O)NCc1ccc(S(N)(=O)=O)cc1`: 119%. The same measure for `O=C(COc1ccc(Cl)cc1)OCC(=O)N1CCCc2ccccc21`: 103%; for `CNC(=O)c1[nH]cnc1C(=O)Nc1ccc(Cl)cc1`: 113%; for `O=C(Nc1cccnc1)c1cc(Cl)ccc1Cl`: 113%. Regarding `CN1/C(=C\C(=O)COC(=O)C2COc3ccccc3O2)C(C)(C)c2ccccc21` (configuration not stated), the “viability” value is 89%. The same measure for `CN1/C(=C\C(=O)COC(=O)c2ccc([N+](=O)[O-])o2)C(C)(C)c2ccccc21`: 112%; for `NNC(=O)CNC(=O)C12CC3CC(CC(C3)C1)C2`: 96.7%; for `O=C(OCC(=O)C12CC3CC(CC(C3)C1)C2)c1ccccn1`: 102%.

As for `O=C(NCc1ccc(F)cc1)c1cnccn1`, the “viability” value is 92.3%.

On to `O=C(Oc1cccnc1)c1ccc(Cl)c(Cl)c1`, for which the “viability” value was 103%. For the compound `O=C(OCc1ccc(Cl)c(Cl)c1)c1ccccn1`, the “viability” value was 103%.

Consider `CC(C)c1ccc(OCC(=O)NNC(=O)c2cnccn2)cc1`, for which the “viability” value was 122%.

Regarding `Nc1c(C(=O)NC2CCCCC2)nsc1C(=O)OCC(=O)NC1CCCCC1`, the “viability” value was 77.8%. For `COC(=O)COc1ccc(S(=O)(=O)NCc2ccc3c(c2)OCO3)cc1`, the “viability” value was 125%. The same measure for `COC(=O)CCCC(=O)N1CCCC(C(=O)c2ccc(-c3ccccc3)cc2)C1` (configuration not stated): 111%; for `N#Cc1ccc(CSc2nnc(-c3cccnc3)o2)cc1`: 95.3%; for `O=C(COC(=O)CCC(=O)c1ccc(F)cc1)Nc1ccccc1`: 116%.
